# Data taken from PubChem BioAssay AID1851 (National Center for Advancing Translational Sciences (NCATS), 2009).
# Where “and” joins values, the source holds several entries; their conditions need not be identical. Equal entries are not always repeated. The campaign covered roughly 16,000 compounds. About 2,600 (16%) were called active. About 20% were inconclusive and are not listed. Calls follow the shape of the dose curve; as a rule, active = well fitted curve in the direction sought with a large enough effect; inconclusive = small, poorly fitted or top-dose-only effect, or effect the other way; inactive = no such curve, though single readings can be large or run the other way. These entries were drawn from the full list. Where a structure was tested more than once in an assay, its records may differ in their call.
# Molecular target: Cytochrome P450 2D6 (Homo sapiens) (UniProt P10635)
# Test: Cytochrome panel assay with activity outcomes
# Conditions: recombinant CYP, pro-luciferin dealkylation, luminescence, p450-cyp2d6; series mostly up to 57.1 µM; activity, negative = inhibition: at the top concentration
# % is scaled to controls: 0 for no effect and ±100 for the full control effect.
# Sequence of Cytochrome P450 2D6 (Homo sapiens) (P10635 whole entry, looked up): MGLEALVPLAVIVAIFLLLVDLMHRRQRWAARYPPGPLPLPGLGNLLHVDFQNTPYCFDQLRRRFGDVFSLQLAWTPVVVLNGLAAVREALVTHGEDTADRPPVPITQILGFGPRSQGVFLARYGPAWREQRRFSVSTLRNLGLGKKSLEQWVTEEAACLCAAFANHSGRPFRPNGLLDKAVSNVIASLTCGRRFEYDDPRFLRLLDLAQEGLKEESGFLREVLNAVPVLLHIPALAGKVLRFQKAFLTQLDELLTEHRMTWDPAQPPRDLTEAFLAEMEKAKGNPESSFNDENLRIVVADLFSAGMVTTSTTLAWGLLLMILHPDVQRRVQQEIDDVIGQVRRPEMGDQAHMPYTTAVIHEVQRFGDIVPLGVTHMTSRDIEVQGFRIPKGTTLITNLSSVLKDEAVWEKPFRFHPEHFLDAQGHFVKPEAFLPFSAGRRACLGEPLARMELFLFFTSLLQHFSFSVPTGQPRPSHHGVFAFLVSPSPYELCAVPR
SMILES,"activity, negative = inhibition",AC50
C[N+](C)(C)CCOC(N)=O,,inactive
CC1=NS(=O)(=O)c2cc(Cl)ccc2N1,,inactive and 7.94 µM (active)
CCOC(=O)CSc1n[nH]c(NC(=O)c2cccc(C)c2)n1,12% (inactive),
C[N+]1(C)CCc2cc3c(cc2[C@@H]1[C@@H]1C(=O)Oc2c1ccc1c2OCO1)OCO3,,12.6 µM (active)
O=C(c1cc(C(F)(F)F)cc(C(F)(F)F)c1)N1CCC2(CC1)CN(Cc1ccncc1)C2,-19% (inactive),
COc1cc([C@H](O)CO)ccc1O,-1.2% (inactive),
CCSc1c(C(=O)NC)ccc2c1C(=O)c1ccccc1C2=O,-22.2% (inactive),
CC(=O)NCCNc1nc(-c2ccccc2C(F)(F)F)nc2ccccc12,,3.98 µM (active)
O=c1[nH]ccc2c(O)cccc12,-11.8% (inactive),
O=C(O/N=C\c1ccc(N2CCCCC2)c([N+](=O)[O-])c1)c1c(F)cccc1F,7.86% (inactive),
CCOc1ccc(N(C(C)C(=O)NC(C)CC)S(C)(=O)=O)cc1 (stereo not given),-68.4% (inactive),
C#CCOCCCC(=O)O,15.7% [at 11.4 µM] (inactive),
CN1CCN(c2ncc3nc(-c4ccccc4)c(=O)n(Cc4ccc(F)cc4)c3n2)CC1,-0.95% (inactive),
COc1ccc(S(=O)(=O)NC2(C(F)(F)F)N=C3SCCN3C2=O)cc1 (stereo not given),8.37% (inactive),
COC(=O)Cc1c(C)nc2nc(NCc3ccccc3OC)[nH]n2c1=O,-2.97% (inactive),
CCOC(=O)c1c(NC(=O)CCCN2CCOCC2)sc2c1CC(C)(C)OC2,-11.4% (inactive),
Cc1noc(C)c1-c1cc(Nc2ccc(F)cc2)ncn1,-3.49% (inactive),
c1ccc(SC(Sc2ccccc2)c2ccc3c(c2)OCO3)cc1,,3.16 µM (active)
COC(=O)[C@H](CCSC)NC(=O)C/C=C\[C@@H](C)CO,4.64% [at 11.4 µM] (inactive),
CCN1C(=O)[C@H]2[C@H]3[C@H](O)[C@H](O)C/C(=N/O[C@@H]4O[C@H](COC(C)=O)[C@@H](OC(C)=O)[C@H](OC(C)=O)[C@H]4OC(C)=O)[C@@H]3CC[C@@H]2C1=O,,3.98 µM (active)

SMILES,"activity, negative = inhibition",AC50
O=C(O)CC[C@]1(C(=O)O)CCC(=O)c2ccccc21,10.4% [at 11.4 µM] (inactive),
COC(=O)CNC(=O)CCCCC(=O)NCC(=O)OC,-4.75% (inactive),
O=C(N/N=C/c1ccc(Cl)cc1Cl)Nc1ccccc1,11% (inactive),
Cc1ccc2nc(-c3ccc(NC(=O)c4ccc(N)cc4)c(S(=O)(=O)O)c3)sc2c1,10.5% [at 11.4 µM] (inactive),
COC(=O)c1cc(/C=C/c2ccccc2)on1,8.93% (inactive),
CC[C@@H]1OC(=O)[C@H](C)[C@H](O[C@@H]2C[C@](C)(OC)[C@H](O)[C@H](C)O2)[C@H](C)[C@H](O[C@@H]2O[C@@H](C)C[C@@H](N(C)C)[C@@H]2O)[C@](C)(O)C[C@H](C)C(=O)[C@H](C)[C@H](O)[C@]1(C)O,5.87% [at 25.6 µM] (inactive),
CCOC(=O)c1ccc(Cl)c(NC(=O)c2ccc(-c3ccccc3)cc2)c1,-9.32% (inactive),
FC(F)(F)c1cccc(-c2nc3nc(Cl)c(Cl)nc3[nH]2)c1,-1.57% [at 11.4 µM] (inactive),
CC1(C)Cc2c(sc3nc(SCC(=O)NCc4ccccc4)n(-c4ccccc4)c(=O)c23)CS1,,3.55 µM (active)
Clc1ccc(-c2nnc(-c3ccco3)o2)cc1,-8.43% (inactive),
Clc1ccc(-c2nnc(CCc3ccccc3)o2)c(Cl)c1,,11.2 µM (active)
O=C(Nc1cccc(NC(=O)N2CCN(c3ccccc3)CC2)c1)N1CCN(c2ccccc2)CC1,-13.9% (inactive),
CC(=O)Nc1cccc(C(=O)OCc2ccc(C(=O)Oc3ccc(Cl)cc3)cc2)c1,-14% (inactive),
COc1ccc(NC(=O)N2CCCC2C(=O)Nc2ccccc2)cc1 (stereo not given),26.7% (inactive),
CO[C@@H]1COC(=O)[C@H]2CCCN2C(=O)[C@@H](C)COC(=O)CCC[C@H]1C,12% [at 11.4 µM] (inactive),
COc1cc(N2CCOCC2)ncn1,48.9% (inactive),
c1ccc(CSc2nnc3c4ccccc4c4ccccc4c3n2)cc1,-1.49% [at 11.4 µM] (inactive),
CN(C(=O)c1c(O)c2ccccc2n(C)c1=O)c1ccccc1,-7.86% (inactive),
O=C1[C@@H]2C=CC=CC2=NC(=S)N1CCN1CCC(=C(c2ccc(F)cc2)c2ccc(F)cc2)CC1,,12.6 µM (active)
CCCCOc1ccc(OC(=O)c2cccnc2)cc1,-25.1% (inactive),

SMILES,"activity, negative = inhibition",AC50
CCCC[C@@H]1C[C@H]1C(NC(=O)c1ccccc1)c1ccccc1C(F)(F)F (stereo not given in full),11.1% (inactive),
Cc1ccc(Oc2nn[nH]n2)cc1,16.1% (inactive),
Cc1ccccc1/C=N\NC(=O)c1csnn1,-10.8% (inactive),
Cc1nnc(C)n1/N=C/c1cccs1,-40.9% (inactive),
COc1ccccc1NC(=O)C(C/C=C(\C)Cl)C(C)=O (stereo not given),-14% (inactive),
Cc1nc2c(c(-c3ccccc3)c1C#N)C(=O)c1ccccc1-2,15.6% (inactive),
Fc1ccc(C2=Nn3c(Cc4ccccc4F)nnc3SC2)cc1,-7.98% (inactive),
Cc1ccc(CS(=O)(=O)CCC(=O)NCc2cccs2)cc1,,11.2 µM (active)
Fc1ccc(-c2csc(N3CCC(c4ccccc4)C3)n2)cc1 (stereo not given),-23.2% (inactive),
CC(C)N(Cc1ccccc1)S(=O)(=O)c1n[nH]c(C(C)(C)C)n1,14.9% [at 11.4 µM] (inactive),
Cn1c(=O)c(-c2ccc(Cl)cc2)nc2cnc(Oc3cccc(Cl)c3)nc21,0.522% (inactive),
COc1cccc(-c2cncnc2N(C)Cc2ccco2)c1,,12.6 µM (active)
COc1ccc2nc(SCC(=O)NN)cc(C)c2c1,-12.7% (inactive),
COc1ccc(NC(=S)Nc2ccccc2)cc1,-11.8% [at 11.4 µM] (inactive),
CCOC(=O)c1c(C)n(C)c2ccc(OC)c(NS(=O)(=O)c3ccc(Cl)s3)c12,-0.0644% (inactive),
Cc1noc(C)c1C(=O)N1CCC[C@@]2(CCN(Cc3cc(C(F)(F)F)cc(C(F)(F)F)c3)C2)C1,18.8% (inactive),
CCCS(=O)(=O)N1CCCC(C(=O)NCC2CCCO2)C1 (stereo not given),,inactive
O=C1[C@H]2[C@H]3[C@H](O)[C@H](O)C/C(=N/OCc4ccccc4)[C@H]3CC[C@@H]2C(=O)N1C[C@@H]1CCCO1,4.75% [at 11.4 µM] (inactive),
Nc1nc(C(=O)O)c(N=Nc2ccccc2)c(=O)[nH]1,-12.3% [at 11.4 µM] (inactive),
C[C@@H](C(=O)Nc1ccc2ccccc2c1)[C@H]1C[C@]1(C)[C@H](NS(=O)(=O)c1ccc2ccccc2c1)c1ccccc1,,3.16 µM (active)
